Measurements taken from PubChem BioAssay (EPA / NIEHS).
Calls of active or inactive are those of the source. The calls were made as follows: active = hit-call score of the fitted dose curve at least 0.9, where 1 is the maximum; inactive = score below 0.9.

How the values were obtained:
Conditions in all cases: mRNA level, 48 h; actives raise or lower the signal
[1] = read-out: Cytochrome P450 (CYP1A2), CYP1A2 (gene 1544); test: LTEA_HepaRG_CYP1A2: Life Technologies and Expression Analysis (LTEA) Assay for Cytochrome P450 (CYP1A2) using HepaRG (AID 2283479);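 as to AC50: TaqMan qRT-PCR transcript level normalized to ACTB GAPDH and POLR2A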
Summary of the method: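 CYP1A2 transcript measured by TaqMan qRT-PCR against three housekeeping genes after 48-hour chemical exposure of HepaRG cells. Eight-point half-log series topping at 100 uM in 0.5% DMSO, duplicates; gain or loss fitted relative to vehicle.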

[2] = read-out: cysteine-aspartic acid protease (CASP8), CASP8 (gene 841); test: LTEA_HepaRG_CASP8: Life Technologies and Expression Analysis (LTEA) Assay for cysteine-aspartic acid protease (CASP8) using HepaRG (AID 2283480)
Summary of the method: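 HepaRG, 48 h exposure, duplicate wells; 8 conc, half-log from 100 uM, 0.5% DMSO. Serum-free induction medium. CASP8 mRNA by TaqMan qRT-PCR, norm. ACTB/GAPDH/POLR2A; gain/loss fitted vs DMSO.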

[3] = read-out: Cytochrome P450 (CYP2B6), CYP2B6 (gene 1555); test: LTEA_HepaRG_CYP2B6: Life Technologies and Expression Analysis (LTEA) Assay for Cytochrome P450 (CYP2B6) using HepaRG (AID 2283481)
Summary of the method: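 CYP2B6 transcript level quantified by qRT-PCR against three housekeeping genes, fitted bidirectionally relative to DMSO. HepaRG cultures received chemicals for 48 h, 8-point half-log series from 100 uM in 0.5% DMSO, duplicate wells, serum-free induction medium.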

[4] = read-out: Cytochrome P450 2C19 (Homo sapiens) (UniProt P33261); test: LTEA_HepaRG_CYP2C19: Life Technologies and Expression Analysis (LTEA) Assay for CYP2C19 using HepaRG (AID 2283482)
Summary of the method: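 CYP2C19 transcript levels by qRT-PCR, normalized to three housekeeping genes, in HepaRG cells after 48 h chemical exposure. Eight-point half-log series topping at 100 uM, 0.5% DMSO vehicle. Increases and decreases both fitted against DMSO.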

CYP2C8 (gene 1558) = test: LTEA_HepaRG_CYP2C8: Life Technologies and Expression Analysis (LTEA) Assay for CYP2C8 using HepaRG (AID 2283483)
Summary of the method: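 CYP2C8 mRNA induction or loss, by qRT-PCR normalized to ACTB/GAPDH/POLR2A, is read in HepaRG cells after 48 h treatment. Concentrations run from 100 uM down in half-log dilutions, with 0.5% DMSO as vehicle and baseline.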

CYP2C9 (gene 1559) = test: LTEA_HepaRG_CYP2C9: Life Technologies and Expression Analysis (LTEA) Assay for CYP2C9 using HepaRG (AID 2283484)
Summary of the method: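 Cells plated 48 h, switched to serum-free induction medium, then treated in duplicate for 48 h at eight concentrations (max 100 uM, 0.5% DMSO). RNA then analysed by qRT-PCR for CYP2C9; curves fitted in both directions relative to DMSO.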

CYP2E1 (gene 1571) = test: LTEA_HepaRG_CYP2E1: Life Technologies and Expression Analysis (LTEA) Assay for CYP2E1 using HepaRG (AID 2283485)
Summary of the method: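 Differentiated HepaRG cells were treated in duplicate for 48 h with chemicals in 0.5% DMSO, from 100 uM downward in half-log dilutions. RNA was then analysed by qRT-PCR for CYP2E1 induction or loss.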

CYP4A11 (gene 1579) = test: LTEA_HepaRG_CYP4A11: Life Technologies and Expression Analysis (LTEA) Assay for CYP4A11 using HepaRG (AID 2283486)
Summary of the method: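 Readout is CYP4A11 transcript level by qRT-PCR, normalized to three housekeeping genes and fitted bidirectionally against 0.5% DMSO. Human HepaRG cells were treated 48 h, in duplicate, with an 8-point half-log series topping at 100 uM.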

[5] = read-out: Cytochrome P450 3A4 (Homo sapiens) (UniProt P08684); test: LTEA_HepaRG_CYP3A4: Life Technologies and Expression Analysis (LTEA) Assay for CYP3A4 using HepaRG (AID 2283487)
Summary of the method: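 HepaRG, 48 h exposure, 8-pt CRC from 100 uM (half-log), 0.5% DMSO, duplicates; serum-free induction medium. Readout: CYP3A4 mRNA, qRT-PCR, ACTB/GAPDH/POLR2A normalization. Bidirectional fit vs DMSO.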

[6] = read-out: DNA damage-inducible transcript 3 (DDIT3), DDIT3 (gene 1649); test: LTEA_HepaRG_DDIT3: Life Technologies and Expression Analysis (LTEA) Assay for DNA damage-inducible transcript 3 (DDIT3) using HepaRG (AID 2283488)
Summary of the method: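 Changes in DDIT3 transcript, in either direction relative to 0.5% DMSO vehicle, were quantified by TaqMan qRT-PCR after 48 h chemical exposure of HepaRG cells at 8 concentrations, maximum 100 uM.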

[7] = read-out: Early growth response protein 1 (EGR1) transcription factor, EGR1 (gene 1958); test: LTEA_HepaRG_EGR1: Life Technologies and Expression Analysis (LTEA) Assay for Early growth response protein 1 (EGR1) transcription factor using HepaRG (AID 2283490)
Summary of the method: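 Read-out is EGR1 mRNA level by qRT-PCR, normalized to three housekeeping genes and analysed for gain or loss of signal against 0.5% DMSO. Source cells: human HepaRG, treated 48 h at up to 100 uM in half-log dilutions.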

[8] = read-out: Ezrin (EZR), EZR (gene 7430); test: LTEA_HepaRG_EZR: Life Technologies and Expression Analysis (LTEA) Assay for Ezrin (EZR) using HepaRG (AID 2283491)
Summary of the method: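 Read-out is EZR transcript level by qRT-PCR, normalized to three housekeeping genes and fitted bidirectionally against the DMSO control. Human HepaRG cells received test chemicals for 48 h at eight half-log concentrations up to 100 uM in 0.5% DMSO.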

CYP3A5 (gene 1577) = test: LTEA_HepaRG_CYP3A5: Life Technologies and Expression Analysis (LTEA) Assay for CYP3A5 using HepaRG (AID 2283493)
Summary of the method: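 mRNA induction or loss of CYP3A5 assessed in HepaRG after 48 h dosing, 100 uM top concentration, duplicate wells; TaqMan qRT-PCR with ACTB, GAPDH, POLR2A normalization; 0.5% DMSO as negative control.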

[9] = read-out: Fatty Acid-Binding Protein 1 (FABP1), FABP1 (gene 2168); test: LTEA_HepaRG_FABP1: Life Technologies and Expression Analysis (LTEA) Assay for Fatty Acid-Binding Protein 1 (FABP1) using HepaRG (AID 2283494)
Summary of the method: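 HepaRG, 48 h post-plating switched to serum-free induction medium, then dosed 48 h (duplicate, 8 pts, ≤100 uM, 0.5% DMSO). RNA → Fluidigm TaqMan qRT-PCR, FABP1 normed to ACTB/GAPDH/POLR2A. Bidirectional curve fit vs DMSO.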

[10] = read-out: Cytochrome P450 4A22 (Homo sapiens) (UniProt Q5TCH4); test: LTEA_HepaRG_CYP4A22: Life Technologies and Expression Analysis (LTEA) Assay for Cytochrome P450 4A22 (CYP4A22) using HepaRG (AID 2283495)
Summary of the method: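 Gene expression measured by qRT-PCR against three housekeeping genes (ACTB, GAPDH, POLR2A), with gain or loss fitted relative to 0.5% DMSO vehicle. HepaRG cultures received 48 h chemical treatment, top concentration 100 uM, half-log steps, duplicate wells.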

[11] = read-out: Cytochrome P450 7A1 (Homo sapiens) (UniProt P22680); test: LTEA_HepaRG_CYP7A1: Life Technologies and Expression Analysis (LTEA) Assay for Cytochrome P450 7A1 (CYP7A1) using HepaRG (AID 2283496)
Summary of the method: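 Gene expression endpoint in human HepaRG liver cells treated for 48 h with test chemicals (up to 100 uM, 0.5% DMSO). Values come from bidirectional concentration-response fitting versus DMSO.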

[12] = read-out: Glutathione S-Transferase (GSTA2), GSTA2 (gene 2939); test: LTEA_HepaRG_GSTA2: Life Technologies and Expression Analysis (LTEA) Assay for Glutathione S-Transferase (GSTA2) using HepaRG (AID 2283497)
Summary of the method: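 HepaRG, 48 h dosing, 8-pt half-log CRC from 100 uM, 0.5% DMSO vehicle, n=2; RNA → Fluidigm TaqMan qRT-PCR; GSTA2 vs ACTB/GAPDH/POLR2A; gain/loss fit vs DMSO.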

[13] = read-out: Glutamate-cysteine ligase catalytic (GCLC), GCLC (gene 2729); test: LTEA_HepaRG_GCLC: Life Technologies and Expression Analysis (LTEA) Assay for Glutamate-cysteine ligase catalytic (GCLC) using HepaRG (AID 2283498)
Summary of the method: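 Read-out is GCLC transcript level by Fluidigm-based TaqMan qRT-PCR, normalized to three housekeeping genes and fitted in both directions relative to 0.5% DMSO. Human HepaRG cells received chemicals for 48 h, up to 100 uM.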

[14] = read-out: Pro-epidermal growth factor (Homo sapiens) (UniProt P01133); test: LTEA_HepaRG_EGF: Life Technologies and Expression Analysis (LTEA) Assay for Epidermal growth factor (EGF) using HepaRG (AID 2283489)
Summary of the method: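 EGF transcript measured by Fluidigm TaqMan qRT-PCR with three housekeeping genes for normalization, 48 h after dosing HepaRG cultures in duplicate (top 100 uM, half-log steps, 0.5% DMSO vehicle). Gain or loss relative to DMSO fitted.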

[15] = read-out: Cytochrome P450 3A7 (Homo sapiens) (UniProt P24462); test: LTEA_HepaRG_CYP3A7: Life Technologies and Expression Analysis (LTEA) Assay for CYP3A7 using HepaRG (AID 2283492)
Summary of the method: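 CYP3A7 transcript measured by qRT-PCR (ACTB, GAPDH, POLR2A normalization) after 48 h chemical exposure of HepaRG cells in duplicate. Eight half-log concentrations, maximum 100 uM, 0.5% DMSO vehicle; bidirectional curve fitting against DMSO baseline.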

Measured: AC50

Chain of Cytochrome P450 2C19 (Homo sapiens) (P33261 whole entry, looked up): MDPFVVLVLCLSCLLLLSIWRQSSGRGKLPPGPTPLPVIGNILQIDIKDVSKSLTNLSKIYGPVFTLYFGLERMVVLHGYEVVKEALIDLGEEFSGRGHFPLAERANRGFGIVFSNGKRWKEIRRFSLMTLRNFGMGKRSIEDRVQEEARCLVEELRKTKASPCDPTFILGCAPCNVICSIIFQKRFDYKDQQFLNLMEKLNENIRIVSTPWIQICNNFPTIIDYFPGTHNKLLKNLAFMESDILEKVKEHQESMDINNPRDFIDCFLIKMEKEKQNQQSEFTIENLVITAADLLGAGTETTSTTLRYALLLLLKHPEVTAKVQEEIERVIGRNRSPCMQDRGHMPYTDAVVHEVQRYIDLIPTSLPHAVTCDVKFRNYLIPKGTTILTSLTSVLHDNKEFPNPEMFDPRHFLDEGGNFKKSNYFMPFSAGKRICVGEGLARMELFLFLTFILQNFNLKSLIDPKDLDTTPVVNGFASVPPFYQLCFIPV
Chain of Cytochrome P450 3A4 (Homo sapiens) (P08684 whole entry, looked up): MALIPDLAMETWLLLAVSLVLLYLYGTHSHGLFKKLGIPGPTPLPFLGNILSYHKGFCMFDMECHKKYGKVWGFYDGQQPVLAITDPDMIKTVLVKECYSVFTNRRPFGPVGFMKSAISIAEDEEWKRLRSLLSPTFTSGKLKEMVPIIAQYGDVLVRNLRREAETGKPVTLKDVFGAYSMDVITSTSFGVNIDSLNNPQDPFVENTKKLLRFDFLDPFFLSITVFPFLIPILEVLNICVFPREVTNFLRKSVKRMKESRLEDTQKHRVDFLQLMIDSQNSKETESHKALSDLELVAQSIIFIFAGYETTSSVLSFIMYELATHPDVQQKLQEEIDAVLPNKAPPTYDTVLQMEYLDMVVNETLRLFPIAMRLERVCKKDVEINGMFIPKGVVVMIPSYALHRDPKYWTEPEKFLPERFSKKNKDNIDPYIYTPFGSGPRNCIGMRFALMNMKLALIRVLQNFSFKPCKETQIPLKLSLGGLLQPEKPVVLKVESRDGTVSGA
Chain of Cytochrome P450 3A7 (Homo sapiens) (P24462 whole entry, looked up): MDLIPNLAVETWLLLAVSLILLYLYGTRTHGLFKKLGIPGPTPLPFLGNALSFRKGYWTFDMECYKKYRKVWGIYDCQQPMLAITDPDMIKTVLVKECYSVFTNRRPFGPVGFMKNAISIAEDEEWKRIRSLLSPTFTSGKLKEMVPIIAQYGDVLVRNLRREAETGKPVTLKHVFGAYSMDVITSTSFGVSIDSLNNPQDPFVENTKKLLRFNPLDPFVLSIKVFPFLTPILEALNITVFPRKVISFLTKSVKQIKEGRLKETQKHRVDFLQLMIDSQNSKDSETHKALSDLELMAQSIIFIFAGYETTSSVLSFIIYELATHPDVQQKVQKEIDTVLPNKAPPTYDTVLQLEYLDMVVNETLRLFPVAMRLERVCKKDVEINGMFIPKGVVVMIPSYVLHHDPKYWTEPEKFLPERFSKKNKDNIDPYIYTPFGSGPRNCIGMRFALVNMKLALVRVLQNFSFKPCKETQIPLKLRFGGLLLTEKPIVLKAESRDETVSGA

CN(C)c1ccc(Cc2ccc(N(C)C)cc2)cc1
active: [1] 13 µM | [3] 1.6 µM | [4] 12.5 µM | CYP2C8 (gene 1558) 90.6 µM | CYP2C9 (gene 1559) 90.8 µM | CYP2E1 (gene 1571) 50 µM | CYP4A11 (gene 1579) 89 µM | [5] 2.5 µM | [10] 50 µM
not listed: [14] | [15]
inactive: all other assays above

CC(O)CN(CCN(CC(C)O)CC(C)O)CC(C)O (stereo not given)
active: [1] 50 µM | CYP2C8 (gene 1558) 12.6 µM | CYP4A11 (gene 1579) 12.8 µM | [7] 12.6 µM | CYP3A5 (gene 1577) 12.4 µM | [12] 12.5 µM
not listed: CYP2E1 (gene 1571) | [15]
inactive: all other assays above

CCc1cc(SCc2sc(-c3ccc(C(F)(F)F)cc3)nc2CN2CCN(c3ccc(OC)cc3)CC2)ccc1OCC(=O)O
inactive: [1] | CYP2C8 (gene 1558) | [14]
active: [2] 15.8 µM | [3] 7.48 µM | [4] 7.52 µM | CYP2C9 (gene 1559) 76.6 µM | CYP2E1 (gene 1571) 75.4 µM | CYP4A11 (gene 1579) 74.7 µM | [5] 7.66 µM | [6] 3.85 µM | [7] 51.9 µM | [8] 94.3 µM | [15] 8.73 µM | CYP3A5 (gene 1577) 10.9 µM | [10] 8.62 µM | [11] 7.1 µM | [12] 77 µM | [13] 94.1 µM
